Source: PubChem BioAssay AID720565 (National Center for Advancing Translational Sciences (NCATS), 2013)
Where “and” joins values, the source holds several entries; their conditions need not be identical. Identical values can stand only once. Results filed as inconclusive are left out. Unmarked numbers belong to inactive results. Calls of active or inactive are those of the source. The call rests on the fitted dose curve; in most records, active means well fitted activation curve with a large enough effect; inconclusive means small, poorly fitted or top-dose-only effect; inactive means no such curve, though single readings can be large or run the other way.

Assay: qHTS for small molecules that induce genotoxicity in ELG1 expressing cells: Confirmatory Assay for Cherry-picked Compounds; further: nearly all actives have a fitted effect of over 35% in size; on activation: % of control where 0% means no effect
Conditions: ELG1-luciferase reporter cells, luminescence, 16 h; series mostly up to 46.1 µM; activation: at the top concentration
Summary of the method: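 Activation readout: ONE-Glo luciferase signal from ELG1 reporter cells, 2,000 per well, after 16 hr compound incubation at 37 C. Increased ELG1-driven luminescence reflects genetic stress.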
Potency means the concentration at half of the fitted maximal effect.

Q: Which Potency does the source give for C(=C\c1nc2ccccc2s1)/c1ccc2c(c1)OCO2 here?
A: 0.141 µM (active)

Q: With CN(C)c1ccc(-c2cc3ccccc3c(=O)o2)cc1 as the compound, how does the Potency read?
A: 0.445 µM (active)

Q: Which Potency does the source give for CCOC(=O)c1cc(-c2cc(OC)c(OC)c(OC)c2)nc2c1c(=O)[nH]c(=O)n2Cc1ccccc1 here?
A: 25 µM (active)

Q: With CCOC(=O)c1cc(-c2ccc([N+](=O)[O-])cc2)nc2c1c(=O)[nH]c(=O)n2Cc1ccccc1 as the compound, how does the Potency read?
A: 11.2 µM (active)

Q: For Cc1cc2ncc(-c3ccccc3)nc2cc1C, which Potency is on record?
A: 1.41 µM (active)

Q: Which Potency does the source give for CC(=O)c1cc(F)ccc1OCC(=O)Nc1ccc2c(c1)OCO2 here?
A: 6.28 µM (active)

Q: With COc1ccc2c(C)cc(SCC(=O)N3CCOCC3)nc2c1 as the compound, how does the “activation” value read?
A: -2.8%

Q: For Oc1cc(-c2ccc(N3CCCCC3)nc2)cc2cccnc12, which Potency is on record?
A: 25 µM (active)

Q: Which Potency does the source give for O=C(Cc1ccc(OCCCc2ccccc2)cc1)NO here?
A: 15.8 µM (active)

Q: Which Potency does the source give for O=C1/C(=C/c2ccc(O)c(O)c2)Oc2ccccc21 here?
A: 6.28 µM (active)

Q: Which “activation” value does the source give for O=C(CSc1nnc(-c2ccc(F)cc2)o1)Nc1ccc(S(=O)(=O)N2CCCCCC2)cc1 here?
A: 7.03%

Q: With CN(C)c1ccc(/C=C2\C=Cc3ccccc32)c(F)c1 as the compound, how does the Potency read?
A: 1.41 µM (active)

Q: With CC1CCc2nc(-c3cc4ccc(O)cc4oc3=O)sc2C1 (stereo not drawn) as the compound, how does the Potency read?
A: 1.26 µM (active)

Q: With O=C(c1cc2ccccc2[nH]1)c1cc2cc(O)ccc2[nH]1 as the compound, how does the Potency read?
A: 7.05 µM (active)

Q: For c1ccc(-c2cc3cc4c(cc3cn2)OCO4)cc1, which Potency is on record?
A: 2.81 µM (active)

Q: Which Potency does the source give for Oc1cc2cc(-c3csc(-c4ccc(F)cc4)n3)cc3c2n1CCC3 here?
A: 6.28 µM (active)

Q: Which Potency does the source give for O=C(NCc1cccs1)c1cc(-c2ccccc2)on1 here?
A: 11.5 µM (active) and 7.06 µM (active)

Q: Which Potency does the source give for Cc1ccc2nc(-c3ccc(C)c(NC(=O)COc4ccc(Br)cc4)c3)oc2c1 here?
A: 2.5 µM (active)

Q: With CSc1ccc(C(=O)c2[nH]c(=O)[nH]c2C)cc1 as the compound, how does the Potency read?
A: 31.5 µM (active)

Q: Which Potency does the source give for Cc1ccc(NC(=O)c2ccc(OC(=O)c3ccco3)cc2)cc1 here?
A: 11.5 µM (active) and 14.1 µM (active)

Q: Which Potency does the source give for CS(=O)c1ccc(/C=C2\C=Cc3ccccc32)cc1 (stereo not drawn) here?
A: 1.26 µM (active)

Q: Which Potency does the source give for COc1ccc(/C=C2\Oc3ccccc3C2=O)cc1 here?
A: 0.996 µM (active)

Q: For O=C(CSCC(=O)N1CCN(c2ccccc2)CC1)Nc1nc(-c2ccc(Cl)s2)cs1, which “activation” value is on record?
A: -28.8%

Q: Which Potency does the source give for COc1ccc(-c2nnc(SC(C)C(=O)Nc3cccc(Cl)c3)o2)cc1 (stereo not drawn) here?
A: 12.5 µM (active)

Q: For C(=C\c1ccc2ccccc2n1)/c1cccnc1, which Potency is on record?
A: 0.25 µM (active)

Q: Which Potency does the source give for CN(C)c1cccc(-c2ccnc(N3CCC(C(N)=O)CC3)n2)c1 here?
A: 0.5 µM (active)

Q: With O=C(OCC(=O)N1CCc2ccccc2C1)c1c(F)cccc1Cl as the compound, how does the Potency read?
A: 9.96 µM (active)

Q: Which “activation” value does the source give for CCn1c(=O)n(CC)c2cc(S(=O)(=O)N3CCCCC3)c(C)cc21 here?
A: 26.9%

Q: With O=c1c2ccccc2oc2c1oc1ccccc12 as the compound, how does the Potency read?
A: 14.1 µM (active)

Q: With Fc1ccccc1-c1nc(-c2ccc(-c3nn[nH]n3)cc2)no1 as the compound, how does the Potency read?
A: 7.91 µM (active)

Q: For C=CCn1c(C)cc(C(=O)COC(=O)c2n[nH]c(=O)c3ccccc23)c1C, which Potency is on record?
A: 2.81 µM (active)

Q: For Cn1cccc1C(=O)Nc1ccc(N2CCOCC2)cc1, which Potency is on record?
A: 7.05 µM (active)

Q: With Cc1ccccc1-c1nnc(SCC(=O)Nc2cccnc2Cl)o1 as the compound, how does the Potency read?
A: 3.15 µM (active)

Q: Which Potency does the source give for C(=C\c1c[nH]c2ccccc12)/c1ccc2ccccc2n1 here?
A: 0.141 µM (active)

Q: For O=C(CSc1nnc(Cc2ccccc2)o1)Nc1ccc(Br)cn1, which “activation” value is on record?
A: -11.1%

Q: With COc1ccc2cc(C[C@@H]3CC[C@@H](CO)O3)ccc2c1 as the compound, how does the Potency read?
A: 12.5 µM (active)

Q: With Cc1ccc(S(=O)(=O)Nc2cc3c4c(c2)CCN4C(=O)CC3)cc1 as the compound, how does the Potency read?
A: 22.3 µM (active)

Q: With CN(C)c1ccc(N=Nc2ccc(/C=C/c3ccnc4ccccc34)cc2)cc1 as the compound, how does the Potency read?
A: 4.45 µM (active)
